Compound activity (PubChem)
Compounds with a hit are over-represented: about 2.6% of the library has one in this group of screens.
SIAE primary – human SIAE inhibitors, primary screen, biochemical, fluorescence polarization, FP-Rh probe, 1536-well HTS; AID 1053197, 2014; Sialate O-acetylesterase (Homo sapiens), Q9HAT2; actives 0.69% (n = 370,000); SIAE FP-Rh probe binding; inhibition, % at 9.66 µM;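 active means inhibition above a cutoff: mean of compounds within the control limits plus 3 SD of those, cut at about 17% in these data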;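 further: 0% = plate median of compound wells and 100% = probe without SIAE protein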
Target sequence (Q9HAT2 whole entry, looked up): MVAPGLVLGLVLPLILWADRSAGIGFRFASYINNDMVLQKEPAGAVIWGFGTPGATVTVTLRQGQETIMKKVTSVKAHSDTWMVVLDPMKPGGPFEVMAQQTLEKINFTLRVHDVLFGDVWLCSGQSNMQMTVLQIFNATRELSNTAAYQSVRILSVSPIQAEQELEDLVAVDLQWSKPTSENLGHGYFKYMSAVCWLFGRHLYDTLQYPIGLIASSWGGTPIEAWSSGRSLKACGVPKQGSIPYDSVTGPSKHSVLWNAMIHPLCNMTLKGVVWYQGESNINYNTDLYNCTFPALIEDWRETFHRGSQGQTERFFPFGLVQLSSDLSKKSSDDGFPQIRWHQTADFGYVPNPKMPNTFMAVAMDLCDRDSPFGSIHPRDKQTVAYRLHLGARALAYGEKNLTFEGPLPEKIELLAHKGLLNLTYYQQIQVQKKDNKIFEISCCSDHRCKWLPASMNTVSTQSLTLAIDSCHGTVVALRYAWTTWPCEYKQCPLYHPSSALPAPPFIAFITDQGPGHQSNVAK
PAD4 inh – human PAD4 inhibitors, primary screen, biochemical, fluorescence polarization, 1536-well format. Protein-arginine deiminase type-4 (Homo sapiens), Q9UM07. recombinant PAD4, RCA probe fluorescence polarization. inhibition, % at 6.36 µM. actives 0.41% (n = 330,000). AID 485272, 2010;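 active means percent inhibition above a cutoff equal to the mean of all tested compounds plus 3 SD, cut at about 15% in these data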;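 further: 0% = PAD4 with RCA probe and DMSO and 100% = probe without PAD4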
PME-1 inh – PME-1 inhibitors via competitive probe labeling, primary screen, biochemical, fluorescence polarization, FP-Rh probe, HTS. recombinant PME-1. inhibition, % at 5.9 µM. AID 2130, 2009. actives 0.53% (n = 320,000). Protein phosphatase methylesterase 1 (Homo sapiens), Q9Y570;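 active means inhibition above the campaign mean of all compounds plus 3 SD, cut at about 26% in these data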;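 further: competitive labeling of PME-1 active site by serine hydrolase directed probe; 0% = PME-1 with DMSO and 100% = wells lacking PME-1 enzyme; inhibitors block probe labeling so polarization falls and inhibition rises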
PRMT1 FP inh – PRMT1 methyltransferase inhibitors, primary screen, biochemical, fluorescence polarization; AID 652257, 2013; actives 1.3% (n = 370,000); inhibition, % at 2.79 µM; Protein arginine N-methyltransferase 1 (Homo sapiens), Q99873; recombinant PRMT1, activity-based probe fluorescence polarization;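 active means inhibition above about 21% made by adding two undisclosed values, limit read from the data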
Fam108B inh – mouse Fam108B serine hydrolase inhibitors, primary screen, counter-screen for RBBP9 inhibitor project, biochemical, fluorescence polarization | recombinant Fam108B, FP-Rh probe fluorescence polarization | inhibition, % at 9.51 µM | actives 0.33% (n = 300,000);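 active means inhibition above the screen mean inhibition plus 3 SD, computed separately per campaign, cut at about 18% in these data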;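 further: inhibitors lower polarization as less probe binds the enzyme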
TCR-CD3 inh – inhibitors of human TCR-CD3 interaction, primary screen, biochemical, fluorescence, TAMRA-labeled TCR probe; actives 0.37% (n = 360,000); inhibition, % at 9.4 µM; T-cell receptor (TCR); in the data active means inhibition above about 19%;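 further: recombinant mutant TCR 2C K166C tagged with TAMRA read by polarization; 0% = receptor in buffer alone and 100% = receptor with positive control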
PRMT1 inh conf – PRMT1 methyltransferase inhibitors, confirmation, biochemical, fluorescence polarization, triplicate; shares compounds with PRMT1 FP inh; recombinant His-PRMT1, activity-based probe fluorescence polarization; inhibition, % at 2.79 µM; actives 42% (n = 3,300); AID 687036, 2013;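 active means mean inhibition across replicates above the hit cutoff derived for the earlier primary screen, cut at about 22% in these data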
The depositor's hits bear a star.

How did O=C1CC(c2ccccc2)Oc2cc(O)cc(O)c21 (centres undefined) do in these assays?
SIAE primary: 1.3; PAD4 inh: 4.8; PME-1 inh: 5.1; PRMT1 FP inh: 2.6; Fam108B inh: -1.4; TCR-CD3 inh: -7.0

How did CC(C)N1CCc2c(sc(NC(=O)C(F)(F)F)c2-c2nc3ccccc3s2)C1 do in these assays?
SIAE primary: 4.6; PRMT1 FP inh: 31.2*; PRMT1 inh conf: 2.6

How did CCOC(=O)C1=NOC(C(=O)Nc2cc(C)cc(C)c2)(C(=O)C2CC2)C1 (centres undefined) do in these assays?
SIAE primary: 1.1; PRMT1 FP inh: 0.7

How did CC(C)(C)OC(=O)NCCc1nnc(SCC(=O)c2ccc(Cl)cc2)o1 do in these assays?
SIAE primary: 1.5; PAD4 inh: 3.3; PME-1 inh: 2.9; PRMT1 FP inh: -0.4; Fam108B inh: 4.4; TCR-CD3 inh: 5.7

Results for C/C=C\C=C\C(=O)N1CC2(CC(c3cccc(NC(=O)COc4ccc(Cl)cc4)c3)=NO2)C[C@H]1C(N)=O (some centres undefined) ?
SIAE primary: -28.0; PAD4 inh: -2.5; PME-1 inh: -22.7; PRMT1 FP inh: 62.9*; Fam108B inh: -13.7; TCR-CD3 inh: -0.4; PRMT1 inh conf: 22.3*

How did O=C(O)CNC(=O)c1cccc(C(F)(F)F)c1 do in these assays?
SIAE primary: -5.8; PAD4 inh: 0.6; PME-1 inh: -0.2; PRMT1 FP inh: 5.1; Fam108B inh: 0.4; TCR-CD3 inh: -9.5

Results for CC1=NN(c2ccccc2)C(=O)/C1=C\c1c(C)[nH]n(-c2ccccc2)c1=O ?
SIAE primary: 10.2; PAD4 inh: -2.3; PME-1 inh: -0.8; PRMT1 FP inh: -1.2; Fam108B inh: 2.6; TCR-CD3 inh: -3.1

What do the screens show for `c1ccc(-c2ccc(CNc3nc(-c4ccccn4)nnc3-c3ccccc3)cc2)cc1`?
SIAE primary: -7.2; PRMT1 FP inh: -5.2

Results for Cc1ccccc1N(C)C(=O)C1CCCN1S(=O)(=O)c1cccc2cccnc12 (centres undefined) ?
SIAE primary: -0.6; PRMT1 FP inh: 1.6

What do the screens show for `Cc1ccc(N)cc1O`?
SIAE primary: -0.6; PAD4 inh: -12.1; PME-1 inh: -3.4; PRMT1 FP inh: 39.1*; TCR-CD3 inh: -2.7; PRMT1 inh conf: -0.3

Results for O=C(CN1C(=O)/C(=C/c2ccco2)SC1=S)Nc1ccc(C(=O)O)c(O)c1 ?
SIAE primary: -22.1; PAD4 inh: -27.2; PME-1 inh: -57.2; PRMT1 FP inh: 52.3*; Fam108B inh: 2.5; TCR-CD3 inh: -2.0; PRMT1 inh conf: 34.9*

How did COC(=O)[C@]1(C)CN(C(=O)OC(C)(C)C)C2=C1C(=O)C[C@](C)(C(=O)OC(C)(C)C)C2 do in these assays?
SIAE primary: 5.3; PRMT1 FP inh: 4.7

What do the screens show for `ClC(Cl)(c1nnnn1-c1ccccc1)c1nnnn1-c1ccccc1`?
SIAE primary: -1.6; PAD4 inh: 2.2; PME-1 inh: -6.2; PRMT1 FP inh: 90.4*; Fam108B inh: 7.5; TCR-CD3 inh: 13.4; PRMT1 inh conf: 91.1*

Results for O=C(C1CCCN1S(=O)(=O)c1ccc([N+](=O)[O-])cc1)N1CCc2ccccc2C1 (centres undefined) ?
SIAE primary: 3.2; PRMT1 FP inh: -2.1

What do the screens show for `Cc1ccc(N2C(=O)C3C4C=CC(CNC(=S)Nc5ccc(Cl)cc5)(O4)C3C2=O)cc1` (centres undefined)?
SIAE primary: -5.7; PAD4 inh: 0.2; PME-1 inh: 4.6; PRMT1 FP inh: 84.8*; Fam108B inh: 6.5; TCR-CD3 inh: -3.5; PRMT1 inh conf: 28.7*

What do the screens show for `Cc1ccc(Nc2nc(-c3ccc(S(=O)(=O)N4CCOCC4)cc3)cs2)cc1`?
SIAE primary: 6.3; PAD4 inh: 0.7; PME-1 inh: -2.2; PRMT1 FP inh: 26.2*; Fam108B inh: 1.9; TCR-CD3 inh: -3.2; PRMT1 inh conf: -0.8

Results for COc1ccc(OC)c(-c2csc(NC(=O)Cc3ccc(F)cc3)n2)c1 ?
SIAE primary: -7.3; PAD4 inh: 3.2; PME-1 inh: -1.0; PRMT1 FP inh: -1.3; Fam108B inh: -4.0; TCR-CD3 inh: 3.1

Results for Cc1ccc(-c2cc(C(=O)NN=Cc3ccc(N(C)C)cc3)[nH]n2)cc1C ?
SIAE primary: 2.0; PRMT1 FP inh: 1.4

Results for COCCCN1C(=O)[C@H](CC(=O)N2CCN(C(=O)c3ccco3)CC2)[C@]2(C(=O)OC)CCCCC=C12 ?
SIAE primary: 0.8; PRMT1 FP inh: -2.5

What do the screens show for `CCc1ccc(-c2csc3[n+]2CCN3C(C)=O)cc1`?
SIAE primary: 1.7; PAD4 inh: 14.7; PME-1 inh: -3.9; PRMT1 FP inh: 71.6*; Fam108B inh: 5.8; TCR-CD3 inh: 7.4; PRMT1 inh conf: 46.1*

Results for O=C(CCC(=O)Nc1ccc(F)cc1)N/N=C/c1ccc(O)cc1O ?
SIAE primary: -1.9; PAD4 inh: -4.2; PME-1 inh: -3.6; PRMT1 FP inh: -1.0; Fam108B inh: 2.8; TCR-CD3 inh: -3.0

What do the screens show for `FC(F)Sc1ccc(Nc2ncnc3nc[nH]c23)cc1`?
SIAE primary: 6.0; PAD4 inh: 3.7; PME-1 inh: -4.1; PRMT1 FP inh: 34.8*; Fam108B inh: 1.4; TCR-CD3 inh: -2.5; PRMT1 inh conf: 20.0

Results for CC(=O)Nc1ccc(SCC(=O)NC(=O)c2ccc(S(=O)(=O)N(C)C)cc2)cc1 ?
SIAE primary: 14.3; PAD4 inh: 11.1; PRMT1 FP inh: 50.2*; TCR-CD3 inh: 1.3; PRMT1 inh conf: 42.6*

How did COc1ccc(-c2[nH]n(-c3ccc([N+](=O)[O-])cc3)c(=O)c2C=NCc2ccc(F)cc2)cc1 do in these assays?
SIAE primary: -2.8; PAD4 inh: -0.9; PME-1 inh: -1.4; PRMT1 FP inh: -0.6; Fam108B inh: -5.7; TCR-CD3 inh: -0.6

Results for Cc1cc(O)cc2c1C(=O)/C(=C/c1ccco1)O2 ?
SIAE primary: -9.2; PAD4 inh: -11.5; PME-1 inh: 0.2; PRMT1 FP inh: 28.2*; Fam108B inh: 3.6; TCR-CD3 inh: -1.2; PRMT1 inh conf: 18.8

What do the screens show for `COc1ccccc1CN(Cc1cc2c(C)ccc(C)c2[nH]c1=O)Cc1nnnn1Cc1ccco1`?
SIAE primary: -5.0; PAD4 inh: -8.2; PME-1 inh: 2.4; PRMT1 FP inh: 36.6*; Fam108B inh: -5.7; TCR-CD3 inh: -6.4; PRMT1 inh conf: 6.0

Results for CCN1C(=O)[C@H]2[C@H]3CN=C(SCC(=O)c4ccccc4)N3[C@@](CC)(C(=O)OC)[C@H]2C1=O ?
SIAE primary: 3.4; PAD4 inh: 4.5; PRMT1 FP inh: 69.0*; TCR-CD3 inh: -7.3; PRMT1 inh conf: 44.4*

Results for CCOc1cc(CNn2cn[nH]c2=S)cc(Cl)c1OCc1ccccc1F ?
SIAE primary: 3.8; PAD4 inh: 3.0; PME-1 inh: -3.3; PRMT1 FP inh: 31.7*; Fam108B inh: 2.4; TCR-CD3 inh: -5.2; PRMT1 inh conf: 5.0

Results for N#CC1C(=O)c2ccccc2C1c1ccccc1 (centres undefined) ?
SIAE primary: -0.5; PRMT1 FP inh: 45.3*; TCR-CD3 inh: -0.6; PRMT1 inh conf: 14.0
